Sampled rows, rich in hits. Any-hit rate of the full collection: about 5.7%.
Gal4-VP16 FLuc – VP16 counterscreen qHTS for inhibitors of ROR gamma transcriptional activity; Drosophila S2 Gal4-VP16 UAS-luciferase, luminescence, 20 h; Potency, µM (titrated, usually from 53.6 µM), for the others: at the highest dose activity, negative = inhibition, actives largely listed as inhibitors; actives 3.5% (n = 310,000); AID 2546, 2010;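 also: Gal4-VP16 expression switched on by copper sulfate through the metallothionein promoter; nearly all actives have a fitted effect of over 50% in size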
NPSR antag – qHTS Assay for Antagonists of the Neuropeptide S Receptor: cAMP Signal Transduction. CHO-NPSR cells, cAMP TR-FRET, antagonist mode. Potency, µM (series often up to 38.3 µM), without a hit: at the highest dose activity change, negative = inhibition, most hits filed as inhibitors. actives 1% (n = 220,000); also: nearly all actives have a fitted effect of over 50% in size
RORgamma inh – qHTS for inhibitors of ROR gamma transcriptional activity; Nuclear receptor ROR-gamma (Mus musculus), P51450; Drosophila S2 Gal4-RORgamma UAS-luciferase reporter, 20 h; Potency, µM (titrated, usually from 53.6 µM), for inactives: at the top dose activity change, negative = inhibition, most hits filed as inhibitors; actives 5.4% (n = 310,000); also: nearly all actives have a fitted effect of over 60% in size
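Read-out: Photinus luciferase luminescence; inhibitors lower reporter signal. Insect Schneider cells with Gal4-ROR gamma fusion under metallothionein promoter, UAS reporter; 700 uM final copper sulfate induction, 20 hr, ambient temperature.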
B2AR arrestin – qHTS assay of beta-arrestin-biased ligands of beta2-adrenergic receptor | Beta-2 adrenergic receptor (Homo sapiens), P07550 | beta-arrestin recruitment to beta2AR, cell-based reporter | Potency, µM (titrated, usually from 46.1 µM), inactives show at the highest dose activation, hits mostly activators | actives 0.02% (n = 330,000) | AID 492947, 2010;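 also: 0% = DMSO controls and full agonism = EC100 isoproterenol or metaproterenol; nearly all actives have a fitted effect of over 65% in size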
Target sequence (P07550 whole entry, looked up): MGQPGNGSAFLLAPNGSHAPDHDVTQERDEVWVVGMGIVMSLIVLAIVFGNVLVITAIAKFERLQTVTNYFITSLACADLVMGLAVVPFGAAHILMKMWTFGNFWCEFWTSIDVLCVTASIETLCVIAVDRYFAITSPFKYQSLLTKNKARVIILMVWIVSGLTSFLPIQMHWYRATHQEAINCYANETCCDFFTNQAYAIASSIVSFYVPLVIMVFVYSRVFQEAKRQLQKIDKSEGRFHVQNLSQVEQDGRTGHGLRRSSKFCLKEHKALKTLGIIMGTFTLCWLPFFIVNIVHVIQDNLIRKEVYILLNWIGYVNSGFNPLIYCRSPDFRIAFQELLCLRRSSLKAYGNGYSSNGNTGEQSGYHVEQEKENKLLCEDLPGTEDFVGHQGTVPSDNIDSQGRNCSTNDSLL
* hit, by the source's call; ? = inconclusive; . = no result given; [ ] = remark or other dose. Calls follow the shape of the dose curve; as a rule, active = well fitted curve in the direction sought with a large enough effect; inconclusive = small, poorly fitted or top-dose-only effect, or another doubt; inactive = no such curve, though single readings can be large; an effect the other way counts as inactive or inconclusive. Unless noted, % is scaled to controls: 0 for no effect and ±100 for the full control effect; potency is read from the fitted curve at half-maximal effect.

SMILES | Gal4-VP16 FLuc | NPSR antag | RORgamma inh | B2AR arrestin
Cc1nnc(N/N=C/c2ccc(-c3ccc(Br)cc3)o2)n1N | 8.9µM* | -6% | 3.2µM* | 0%
Cc1cc(C)c(C(=O)CC(=O)c2ccccc2Cl)c(O)c1 | 4.5µM* | . | 2.2µM* | 0%
O=C(Nc1nnc(C2=COCCO2)o1)c1ccc(S(=O)(=O)N2CCOCC2)cc1 | -2% | 5% | 11µM* | -1%
CCOC(=O)Cc1csc(-n2sc3ccccc3c2=O)n1 | ? | -3%[46.1 µM] | 11µM* | -1%
CC12CCC(C(=O)N(CC(O)CN3CCCCC3)C1=O)C2(C)C (centres undefined) | -13% | -3%[46.1 µM] | 44% | 0%
C=CCn1c(=S)[nH]c2ccccc2c1=O | 4.5µM* | 4%[46.1 µM] | 5.6µM* | 3%
C=CCOC(=O)N[C@@H](c1cccs1)C(C(C)=O)C(C)=O | -2% | . | 7% | .
CCC(C(=O)Nc1ccc2c(c1)OCCO2)n1c(=O)[nH]c2ccccc2c1=O (centres undefined) | 2% | . | -21% | 0%
COc1ccc(OC)c(NC(=S)N2CCN(C/C=C/c3ccccc3)CC2)c1 | 1% | -7%[46.1 µM] | 2.8µM* | 0%
COc1cc(C(=O)N2CCN(c3ccccc3)CC2)c([N+](=O)[O-])cc1OC | 11% | -3% | -3% | 0%
O=C(Cc1ccccc1)N/N=C/c1ccc([N+](=O)[O-])s1 | ? | 8%[46.1 µM] | ? | 4%
Fc1ccc(NC(=S)NN=C2CCCCCC2)cc1 | 18µM* | -9%[46.1 µM] | 4.5µM* | 0%
COc1cc2c(cc1OC)-c1cc(Nc3cccc(C)c3)nc(=O)n1CC2 | -1% | . | -26% | 0%
CCN(CC)CCn1c(=S)[nH]c2ccccc2c1=O | 6% | -5%[46.1 µM] | -35% | 0%
COc1ccccc1-c1nnc(NC(=O)c2ccc(S(=O)(=O)N(C)Cc3ccccc3)cc2)o1 | 0.0028µM* | -4%[46.1 µM] | 0.32µM* | 0%
COc1cccc2cc(/C(C)=N/Nc3nc(-c4cc(C)ccc4C)cs3)c(=O)oc12 | -6% | -7%[46.1 µM] | 0.79µM* | 0%
Cc1ccc(-c2nc(Nc3ccc(N4CCOCC4)cc3)c3ccccc3n2)cc1 | 24% | 13µM* | 33% | -1%
O=C(NC(=S)NCCc1ccccn1)c1ccccc1 | -66% | -10% | 13µM* | 0%
Cc1ccc([N+](=O)[O-])cc1N=Nc1c(C)[nH]n(C(N)=S)c1=O | 10µM* | . | 7.1µM* | -1%
CCOC(=S)SCC(=O)Nc1nc(-c2ccc(Br)cc2)cs1 | 6.3µM* | -59% | 5µM* | 0%
CC1CCc2c(C(=O)Nc3nccs3)csc2C1 (centres undefined) | 8.9µM* | 4%[46.1 µM] | 3.5µM* | -1%
COc1cc(CNCc2ccncc2)cc(Br)c1OCc1ccccc1F | ? | ? | 0% | 3%
N#CC1CCCc2c1[nH]c1ccc([N+](=O)[O-])cc21 (centres undefined) | 8% | ? | 1% | -1%
N#C/C(=N\Nc1ccc(S(=O)(=O)N2CCOCC2)cc1)C(N)=S | -2% | 43% | ? | 0%
CC(C)NC(=S)n1cc(C(=O)c2cc(Cl)cc(Cl)c2O)cn1 | ? | . | ? | 0%
SMILES | Gal4-VP16 FLuc | NPSR antag | RORgamma inh | B2AR arrestin
COc1cccc(-c2nnc(NC(=O)c3ccc4ncsc4c3)o2)c1 | 0.56µM* | -4% | 0.56µM* | -4%
CC(=O)Nc1ccc(NC(=S)NC(=O)/C=C/c2ccc(Cl)cc2)cc1 | -10%[10 µM] | 4% | -13% | 0%
CCOC(=O)c1ccc(OCC(=O)c2ccc(O)cc2O)cc1 | 1.1µM* | -10%[46.1 µM] | 0.25µM* | 0%
COc1cccc(-c2c(C(=O)N/N=C(\C)c3ccco3)nnn2-c2nonc2N)c1 | 23% | . | 4% | 0%
CCCCn1c(N)c(N(CC(C)C)C(=O)C2CC(=O)N(Cc3ccccc3)C2)c(=O)[nH]c1=O (centres undefined) | . | . | . | -1%
C=C(C)CNC(=S)Nc1nc2c(cc1C(=O)OCC)CCCC2 | 10µM* | -21% | 5µM* | 0%
O=C(O)c1cc(C2CC2)nc2ccccc12 | -10% | 7% | -29% | 0%
Cn1ccnc1SCC(=O)c1ccc(O)cc1 | 29% | -16% | 11% | -1%
COC(=O)NC(CC(C)=O)c1ccccc1 (centres undefined) | 1%[10 µM] | . | -19%[10 µM] | .
Nc1ccccc1Sc1nc2ccccc2[nH]1 | 13µM* | -14% | 3.5µM* | 0%
O=C(CSCc1ccc(Cl)cc1)N/N=C/c1ccccc1 | -7% | 6%[46.1 µM] | 9% | 0%
CC(C)(C)c1ccc(S(=O)(=O)N2CCCCC2C(=O)NCc2ccccn2)cc1 (centres undefined) | 2.5µM* | -7%[46.1 µM] | ? | 0%
O=C(c1cc(COc2ccc3ncccc3c2)on1)N1CCC(O)CC1 | 4% | 17% | ? | 0%
CCOC(=O)CC(C(=O)OCC)C1CCCCC1=O (centres undefined) | -6% | . | -11% | .
CC(C)(C)Nc1nc(C#N)nc(Nc2ccccc2)n1 | 3% | . | . | .
CCOC(=O)c1cnc(-n2[nH]c(C)cc2=O)[nH]c1=O | 1% | 5% | 16% | 0%
Cc1ccc(-n2ncc(Br)c(Br)c2=O)cc1 | 2.8µM* | ? | 5µM* | 0%
COCCN(C(=S)Nc1ccccc1C)C(C)c1ccco1 (centres undefined) | 7% | -11% | ? | 0%
COc1cc(NC(=S)NCCC(c2ccccc2)c2ccccc2)cc(OC)c1 | 8.9µM* | -31% | 4.5µM* | 0%
Clc1ccccc1-c1cncnc1NCc1cccs1 | 14% | . | 9% | .
Cc1cccc(NC(=S)N2CCN(c3cc(C)ccc3C)CC2)c1 | 5.6µM* | -31% | 4µM* | -1%
C/C(=N\NC(=S)Nc1cccc(C)c1)c1cccc(N)c1 | 3.2µM* | -16% | 4.5µM* | 0%
CC(C)CC1=NN(C(=O)c2ccco2)C(O)(C(F)(F)F)C1 (centres undefined) | 14µM* | 0% | 6.3µM* | 0%
O=S(=O)(Nc1ccc(-n2cnnn2)cc1)c1ccc(Cl)s1 | . | . | . | 0%
CC(C)(C)OC(=O)NC(NC(=O)OCC1c2ccccc2-c2ccccc21)C(=O)O (centres undefined) | -3% | . | 6% | .
Cc1cc(C)cc(NC(=S)N2CCCC2)c1 | ? | . | 13µM* | 0%

Screening data as filed in PubChem.
